# CYP2C19 act – human CYP2C19 activators, primary screen, biochemical, luminescence. 96,000 tested, under 10 active. Cytochrome P450 2C19 (Homo sapiens), P33261. activation factor at 5 µM. recombinant CYP2C19, luciferin-H EGE luminescence; active compounds read high; 0 = fully inhibited enzyme, 1 = untreated enzyme;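 active = activation factor of at least 2 at 5 µM in the primary screen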;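 also: 0 = wells with 2.5 mM tranylcypromine and 1 = vehicle-only wells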
# CYP2C9 inh – blockers of cytochrome P450 2C9 activity – biochemical, luminescence, ADME assay, primary screen; P11712; CYP2C9 Supersomes, luciferin-H conversion; inhibition, % at 5 µM; hit rate 20% among 96,000; AID 777, 2007;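 active = blocking of liver enzyme CYP2C9 beyond about 50% at 5 µM, limit read from the data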
# Target sequence (P11712 whole entry, looked up): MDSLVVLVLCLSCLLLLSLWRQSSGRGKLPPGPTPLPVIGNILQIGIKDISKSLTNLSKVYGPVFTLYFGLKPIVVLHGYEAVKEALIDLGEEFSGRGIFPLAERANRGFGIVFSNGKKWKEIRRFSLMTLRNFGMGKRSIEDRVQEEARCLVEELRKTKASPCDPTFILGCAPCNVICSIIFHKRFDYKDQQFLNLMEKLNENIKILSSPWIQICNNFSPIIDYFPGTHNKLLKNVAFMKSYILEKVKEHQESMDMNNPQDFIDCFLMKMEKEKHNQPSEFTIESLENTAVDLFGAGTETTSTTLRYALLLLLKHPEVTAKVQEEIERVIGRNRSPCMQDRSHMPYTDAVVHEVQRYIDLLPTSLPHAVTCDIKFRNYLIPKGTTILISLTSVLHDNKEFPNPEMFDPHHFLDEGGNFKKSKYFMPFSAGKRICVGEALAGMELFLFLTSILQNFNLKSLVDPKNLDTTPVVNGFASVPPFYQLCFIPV
# CYP2C19 inhib – blockers of cytochrome P450 2C19 activity – biochemical, luminescence, ADME assay, primary screen; P33261; CYP2C19 Supersomes, luciferin-H EGE luminescence, 30 min; inhibition, % at 5 µM; hit rate 21% among 96,000; AID 778, 2007;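 active = CYP2C19 inhibition above a set limit at 5 µM in the primary screen, cut at about 50% in these data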;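 also: plate controls were negative control wells for no effect and 2.5 mM tranylcypromine positive control for full effect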
# CYP2C9 act – human CYP2C9 activators, primary screen, biochemical, luminescence. activation factor at 5 µM. hit rate 1.4% among 96,000. AID 1024, 2008. Cytochrome P450 2C9 (Homo sapiens), P11712. recombinant CYP2C9, luciferin-H conversion; active compounds read high; factor 1 = untreated enzyme, 0 = blocked;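 active = activation factor of 2 or more for CYP2C9 at a 5 µM dose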;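 also: 0 = sulfaphenazole-blocked wells and 1 = vehicle-only wells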
# PostGolgi yeast – phenotypic screen on post-Golgi transport, primary screen. post-Golgi transport phenotypic cell assay. inhibition, % at 10 µM. hit rate 0.9% among 98,000. AID 739, 2007;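 also: yeast cells grown in 1536-well plates; yeast grown about 18 h at 30C before absorbance read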
# PostGolgi ctrl – growth inhibition of yeast control strain, primary screen, counter-screen for post-Golgi transport modulator project; efflux-deficient yeast background strain, growth absorbance A615, 16 h; inhibition, % at 10 µM; hit rate 5% among 98,000; AID 738, 2007
# * = called active by the depositor. This is a sample that favours compounds with a hit; in the whole collection about 32% have one here. Rule as the data show it, unless noted: active = inhibition above about 30%; inactive = the rest.
SMILES,CYP2C19 act,CYP2C9 inh,CYP2C19 inhib,CYP2C9 act,PostGolgi yeast,PostGolgi ctrl
COc1cccc2cc3c(=O)oc4ccccc4c3nc12,0.9,24,8,0.8,7,4
Cc1ccc(Cn2cnc3ccccc32)cc1,0.2,58*,77*,0.4,3,0
COc1cccc(NC(=O)COC(=O)c2c(-c3ccccc3)noc2C)c1,0.4,60*,60*,0.4,6,15
C=CCN1C(=O)C(Cc2ccc(OCC)cc2)S/C1=N\N=C\c1cccs1 (stereo not given),0.7,54*,30,0.5,-8,8
COc1ccc(NC(=O)COC(=O)c2c(-c3ccccc3)noc2C)cc1,0.5,27,53*,0.7,4,6
O=C(NCCCN1CCc2ccccc2C1)C1CCN(c2nnc(-n3cccc3)s2)CC1,0.9,21,9,0.8,-6,4
C=CCNC(=S)NNC(=O)c1ccccc1,0.8,1,20,1,-7,10
O=C(Nc1ccc2nc3n(c(=O)c2c1)CCCCC3)c1ccccn1,0.9,53*,14,0.5,-8,-2
CCOC(=O)N/N=C\c1ccc([N+](=O)[O-])o1,1,2,-3,1,-11,-1
Cc1ccc(C(NC(=O)NCCCN2CCOCC2)=C(Cl)Cl)cc1F,0.9,19,13,0.8,4,1
CC(C)n1c(N2CCN(CC(=O)Nc3ccc4c(c3)OCCO4)CC2)nc2ccccc21,0.4,26,58*,0.7,5,4
Cc1cccc(C(=O)Nc2c(C#N)c(C)c(C)n2Cc2ccccc2)c1,1.1,13,-13,0.9,5,9
COc1cccc(N2C(=O)CC(c3c[nH]c4ccccc34)C2=O)c1 (stereo not given),0.1,34,89*,0.7,-5,10
CCC(C)c1ccc(Nc2ncccc2C#N)cc1 (stereo not given),0.9,24,8,0.8,-11,0
C=CCN(CC=C)C(=S)NC(=O)c1ccc(OC)c(Br)c1,0.3,11,74*,0.9,4,13
CS(=O)(=O)c1nc(-c2ccco2)cc(C(F)(F)F)n1,1,-3,-4,1,0,48*
O=C(Cn1c(CO)nc2ccccc21)Nc1cc(C(F)(F)F)ccc1N1CCOCC1,0.6,53*,38,0.5,-3,5
C/C(CCc1ccc2c(c1)OCO2)=N\N=C(/N)SC1CC(=O)N(c2ccccc2F)C1=O (stereo not given),0.8,74*,21,0.3,3,-1
C=CCNC(=O)COc1ccc(S(=O)(=O)NC2CCCCC2)cc1,0.7,48,29,0.5,-6,11
CCOC(=O)N1CCN(C(=O)c2cccc(NC(=O)c3ccco3)c2)CC1,0.9,7,14,0.9,-1,18
Cc1cccc(OC(=O)C2C(c3ccccc3)C(C(=O)O)C2c2ccccc2)c1 (stereo not given),0.9,59*,10,0.4,14,-6
O=C(CSc1nnnn1-c1ccc(F)cc1)Nc1nc2ccccc2s1,1,-1,-1,1,-7,9
C=CCOc1nc(N2CCCC2)nc(N2CCCC2)n1,1,-1,0,1,1,21
CN(C)S(=O)(=O)N1CCN(CC(O)COc2ccc(C(=O)c3ccccc3)cc2)CC1 (stereo not given),0.7,38,25,0.6,-2,0
Cc1nn(-c2ccccc2)c(C)c1/C=N/NC(=O)c1cc(C(C)(C)C)[nH]n1,0.7,58*,27,0.4,1,-3
CCN(CC)C(=O)CSc1nnc(-n2nc(C)cc2C)c2ccccc12,1,37,2,0.6,-5,1
CCNC(=O)C1CC(=O)OC12CCCCC2 (stereo not given),0.7,0,31,1,-40,14
O=C1CC2(CON=C2c2ccc(F)cc2)C(=O)N1c1ccc(F)cc1 (stereo not given),0.1,51*,89*,0.5,5,33*
